Experimental data reported in PMC6212790, “How bacterial xenogeneic silencer rok distinguishes foreign from self DNA in its resident genome”.
Whole data set: some 33,000 sequences, median “e-score” near -0.038, cut for the highest 2% near 0.33. Shown is part of a subset that was picked to be rich in the highest values.

Target: T1, GST-Rok-C97-191 (Bacillus subtilis subsp. subtilis str. …, UniProt O34857 97-191)
T1 sequence: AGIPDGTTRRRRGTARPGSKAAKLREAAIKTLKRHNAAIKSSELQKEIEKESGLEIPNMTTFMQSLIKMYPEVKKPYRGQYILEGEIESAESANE
Assay: protein binding microarray; Rok is a gene silencer of Bacillus subtilis; high values mean tight binding
Settings: protein: recombinant; tags: GST (pTH5325, pDEST15-Magic modified); dsDNA, one strand shown
Summary of the method: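 Every oligonucleotide joins a 25-mer constant primer to a 35-mer variable part drawn from a de Bruijn sequence of order 10, so each non-palindromic 8-mer appears at least 32 times and each palindromic 8-mer 16 times. The preference for every 8-mer is reported as a unitless, rank-based enrichment score (E-score). This score spans 0.5 for the most favored 8-mer to −0.5 for the most disfavored.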

Row | Sequence | binding signal [E-score]
1 | AGATATAG | 0.188
2 | ACTTCTAC | 0.231
3 | GACTTATA | 0.279
4 | CCACATAC | 0.16
5 | GAAACTCC | 0.0382
6 | ATAGAATG | 0.165
7 | GACTACTA | 0.373
8 | TGGAGCCA | -0.182
9 | TACGTTCA | 0.085
10 | AACTGCCC | -0.0946
11 | CTTTTTTA | -0.151
12 | CAAAAGGG | -0.177
13 | CACTAACG | -0.157
14 | AATCGCCA | -0.00284
15 | ATTGGTAC | 0.278
16 | AACTACAC | 0.33
17 | AGCAGTCC | -0.0761
18 | ATATCTAG | 0.284
19 | ACGTAAGT | -0.0408
20 | CAATATAC | 0.243
21 | ACATAGAT | 0.33
22 | GAGCTACA | 0.151
23 | AACTATAA | 0.309
24 | ATGTACAA | 0.317
25 | CAATCTAG | 0.206

Row | Sequence | binding signal [E-score]
26 | AGAGCGAA | -0.138
27 | CTGTACCA | -0.0649
28 | ACTCGTAC | 0.0277
29 | CGAGCCGA | -0.177
30 | CTGAAGGA | -0.156
31 | ACTTAAGA | -0.12
32 | GCAGATAA | 0.127
33 | TTCTTCAA | -0.0566
34 | AACATCTA | 0.165
35 | TGTACAAA | 0.355
36 | ATGTAAAT | 0.373
37 | AGAAGAAA | 0.00841
38 | AATTTTTA | 0.167
39 | CAACTAGC | 0.214
40 | ATTTACTC | 0.234
41 | AAATTACC | 0.365
42 | GCTAATTA | 0.289
43 | CCGAGTCG | -0.148
44 | GGTATATA | 0.406
45 | AGTACAAA | 0.342
46 | GTTACAGA | 0.21
47 | AGTAAAAA | 0.341
48 | CAAATCTC | 0.0537
49 | CCAGTTGA | -0.091
50 | CATATATA | 0.353

Row | Sequence | binding signal [E-score]
51 | CTAAGATA | 0.213
52 | CAAATTAG | 0.044
53 | ACAGTCCC | -0.126
54 | AAAAACTA | 0.426
55 | TGCCAACA | 0.0271
56 | ACGTTCGG | 0.0487
57 | AACCTAGA | 0.13
58 | ATTGGGGA | -0.0754
59 | AAAACTAC | 0.433
60 | AACACAAA | 0.135
61 | ATCTAAAC | 0.0603
62 | CAGCTCCA | -0.0439
63 | AAGTGACT | -0.0548
64 | ACCTTGGC | -0.158
65 | ATTAACTA | 0.367
66 | CTGAGTCA | -0.156
67 | AAAATAGT | 0.404
68 | GGCTAGTA | 0.115
69 | ACTAAATG | 0.226
70 | TTATATAA | 0.384
71 | AACTAGTG | 0.376
72 | ACGCCAAA | -0.128
73 | AGACAATA | 0.0922
74 | AAGGTAGC | 0.158
75 | TCTACCCA | 0.234

Row | Sequence | binding signal [E-score]
76 | GAGCTCGA | 0.0407
77 | ATACTGAA | 0.0579
78 | ATTAGGAA | -0.056
79 | CGACTATA | 0.122
80 | ATACTAGA | 0.305
81 | AAAGTTCG | 0.0847
82 | AGTGCCGC | -0.0284
83 | CGTCATAC | 0.0184
84 | CATTCCGA | -0.0936
85 | CTGGCGAC | -0.196
86 | TCCTACCA | 0.273
87 | ATATACTG | 0.365
88 | CCTTTTCC | -0.198
89 | ATAATTTA | 0.354
90 | GGATAGAA | 0.195
91 | CGGTGCAG | -0.0983
92 | AAAGTTAA | -0.0842
93 | CAGTGTAC | 0.0867
94 | AAAATAGA | 0.271
95 | CGAAGGAG | -0.0169
96 | AGTAGTTG | 0.393
97 | AATATTCC | 0.106
98 | TTAGAAAA | 0.263
99 | AAACTACT | 0.464
100 | CAGCCCTG | -0.157

Row | Sequence | binding signal [E-score]
101 | TAATTCAA | 0.168
102 | AATACTAG | 0.34
103 | CTATGAGC | -0.0781
104 | CTAGATCA | 0.199
105 | ATGGCACC | -0.0965
106 | CATCTACG | -0.0119
107 | CACTACTA | 0.344
108 | ACACTACT | 0.18
109 | AGTCAGCA | -0.0559
110 | CTAATTTA | 0.305
111 | ATAGCTAT | 0.402
112 | GAACAGTA | 0.179
113 | CTCCACTA | 0.107
114 | AAAACTGT | 0.0809
115 | CGAAACTC | 0.0357
116 | AATTTTAG | 0.259
117 | AACTACAG | 0.327
118 | GAATAATA | 0.349
119 | AGTCTGGG | -7.1e-05
120 | CGCACTGC | 0.0347
121 | TGTTAAAA | -0.0158
122 | GAATCTCC | 0.0847
123 | ACAACCGG | -0.0576
124 | TAGAATCA | 0.222
125 | AAGTAGAG | 0.0923

Row | Sequence | binding signal [E-score]
126 | CGATAGAA | 0.359
127 | GAGGGAAC | -0.0649
128 | AGTACTAC | 0.35
129 | GAGAACCC | -0.104
130 | TAATGGTA | 0.325
131 | CATATCTA | 0.34
132 | CTATTTTA | 0.302
133 | CTAAAGTC | 0.0658
134 | TAGTATAA | 0.413
135 | GAAGATAA | 0.224
136 | AGTAGTGC | 0.12
137 | ATCTACCC | 0.22
138 | TAAATTTA | 0.405
139 | GTGTACTA | 0.16
140 | AGACTAGA | 0.199
141 | AACTAACT | 0.352
142 | CGGAAAGA | -0.135
143 | GCTATCCA | 0.0235
144 | AACTGGAC | -0.0284
145 | ATATCTAA | 0.351
146 | AAGTGGTA | 0.385
147 | GACTCATA | -0.063
148 | AGTTCTAC | 0.386
149 | ACGGGGAA | 0.0307
150 | GGGTAAAA | 0.206

Row | Sequence | binding signal [E-score]
151 | AATATAGG | 0.0639
152 | CCAAACCA | -0.102
153 | CTAGTATA | 0.37
154 | ATGACGTA | -0.0485
155 | CTAGCTAC | 0.163
156 | AAGTCTAA | -0.0843
157 | GGTAAAAC | 0.121
158 | GATAGCGA | 0.0913
159 | ACATATTG | 0.232
160 | AAAGGTCA | -0.146
161 | TACGGCCA | -0.0766
162 | AATATCTG | 0.2
163 | GGTAGACC | -0.0686
164 | AAGATAAC | 0.131
165 | TACTAATA | 0.298
166 | ACATTTGC | 0.205
167 | GTGCTATA | 0.202
168 | AACTACAT | 0.364
169 | CGTTGTCA | 0.0104
170 | CAGGGATC | -0.151
171 | ATTATATA | 0.446
172 | AGCGGGAG | -0.145
173 | TAGATAGA | 0.345
